From PMC10726135, “HNF4α isoforms regulate the circadian balance between carbohydrate and lipid metabolism in the liver”
The full ranking holds about 18,000 sequences; the median of “log2 normalized intensity” is about 0.36, and the highest 2% start at about 7.3. This is one part of a sample in which the highest values are shown more often than they occur.

Target: T1, HNF4alpha8 (COS-7 nuclear extract) (Homo sapiens, UniProt P41235-5 1-452)
T1 sequence: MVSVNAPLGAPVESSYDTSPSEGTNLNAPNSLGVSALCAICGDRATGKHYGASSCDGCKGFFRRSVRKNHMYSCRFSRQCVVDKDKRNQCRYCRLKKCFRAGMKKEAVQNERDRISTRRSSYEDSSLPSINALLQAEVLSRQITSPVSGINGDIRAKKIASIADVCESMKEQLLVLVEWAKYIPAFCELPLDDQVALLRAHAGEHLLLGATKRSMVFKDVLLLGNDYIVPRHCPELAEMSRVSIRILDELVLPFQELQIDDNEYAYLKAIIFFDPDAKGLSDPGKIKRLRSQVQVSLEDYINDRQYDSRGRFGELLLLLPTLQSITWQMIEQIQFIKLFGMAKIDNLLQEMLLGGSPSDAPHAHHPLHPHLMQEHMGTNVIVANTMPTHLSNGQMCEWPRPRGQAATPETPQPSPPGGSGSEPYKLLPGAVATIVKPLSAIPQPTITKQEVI
Assay: protein-binding microarray; COS-7 nuclear extract on double-stranded Agilent 4x180k PBM; binding buffer, salt, pH and temperature not given in the material; high values mean tight binding
Settings: chain copies: 2; label: 3' end of strand 1 on the slide; dsDNA, one strand shown
Summary of the method: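 Binding signal is the background-corrected, normalized gProcessedSignal calculated by Agilent software. It was measured by applying nuclear extracts of COS-7 cells transiently transfected with a human HNF4α isoform expression vector to a custom Agilent SurePrint G3 4x180k array of ~44,000 double-stranded ~60-nt test sequences in quadruplicate, then imaging bound HNF4α on an Agilent G2565CA scanner at 2-µm resolution.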

Sequence	binding signal [log2 normalized intensity]
GTCTTACTGATGGGCAAAGTTTTCAAGAATGCCTAGGGAGATTAGAGTATCGGTCGA	1.24
GACTGTCTTAGGAAAGAACAGGTCAAAGGTGCCTAGGGAGATTAGAGTATCGGTCGA	5.06
GTAGAGACCTGTCTTCCTGGTGACCTTTGTGCCTAGGGAGATTAGAGTATCGGTCGA	7.95
GGCATGGGAAGCAGTGAGGGTGGGTTCAAAGCCTAGGGAGATTAGAGTATCGGTCGA	1.64
TACCTGTGCAGATATTTAACCTTTGATCTGGCCTAGGGAGATTAGAGTATCGGTCGA	8.15
TTCCTGAAGATCGCAGACTTTGGACTCTGCGCCTAGGGAGATTAGAGTATCGGTCGA	8.57
CTGAGGAAGTGCTGACCTTTGGTCTAAACCGCCTAGGGAGATTAGAGTATCGGTCGA	6.93
GTCTTATCTACCTGGCTTGTTTGCAAAGCAGCCTAGGGAGATTAGAGTATCGGTCGA	0.749
TCTGCAAGGCAACTGACCTTTGGATCTGGGGCCTAGGGAGATTAGAGTATCGGTCGA	8.01
TTGTTCAATAAGCAATACATTGAACTTTGAGCCTAGGGAGATTAGAGTATCGGTCGA	8.23
ACAAAGATCATAAATGCCTCCCCCTCTTTAGCCTAGGGAGATTAGAGTATCGGTCGA	3.85
TGCGTGTTATCTATGGAACATGGACTTTGAGCCTAGGGAGATTAGAGTATCGGTCGA	9.28
GACCATGTGATGTGAAGAGTGTGGACTTTCGCCTAGGGAGATTAGAGTATCGGTCGA	4.87
ACCCTCTCTGGATGCAGGTCGCCGGGAAAAGCCTAGGGAGATTAGAGTATCGGTCGA	0.74
TTTGACATCACCTAACTTGTGGCTGGGTGAGCCTAGGGAGATTAGAGTATCGGTCGA	1.15
CTGGTTCTGCAAGGCAACTGACCTTTGGATGCCTAGGGAGATTAGAGTATCGGTCGA	8.71
GACAAAGGTCATTCATGTGCAGGTTGGAATGCCTAGGGAGATTAGAGTATCGGTCGA	3.11
CAGGTATTTGCTCTGTGATAGCCTTTTACCGCCTAGGGAGATTAGAGTATCGGTCGA	1.5
TGCAAGTTACCTTGGGGTCAAAGTACATCCGCCTAGGGAGATTAGAGTATCGGTCGA	9.54
TTGCTTAAGCATAGCAAAAGTGACCTTTGCGCCTAGGGAGATTAGAGTATCGGTCGA	9.23
TCTCGGTCAAACCTTTGACCCTTTATAATCGCCTAGGGAGATTAGAGTATCGGTCGA	6.91

Sequence	binding signal [log2 normalized intensity]
GAACTGAAAGAGACCTTTGACATCACCTAAGCCTAGGGAGATTAGAGTATCGGTCGA	2.77
CAGAGACAATGTGAGCAGGTGTGTGGCATCGCCTAGGGAGATTAGAGTATCGGTCGA	0.13
TTCCCCAGTGAGGATGTGTGCTCGAGGTGGGCCTAGGGAGATTAGAGTATCGGTCGA	1.11
TTCAGTCTTTGTCTTAGCCTGCTCTTTTCCGCCTAGGGAGATTAGAGTATCGGTCGA	1.12
TTGACCTTTATACCTGTACGTTACTCTGTAGCCTAGGGAGATTAGAGTATCGGTCGA	4.37
GTGACTCTAGGAACCTTTCTCCATACCTCTGCCTAGGGAGATTAGAGTATCGGTCGA	-0.874
ACATCTTGATTTAGCCCAGTGAGACCCATTGCCTAGGGAGATTAGAGTATCGGTCGA	0.922
TGTCACACTGGCCTTTGCCCTCGCTGGCGGGCCTAGGGAGATTAGAGTATCGGTCGA	5.25
TGATTACCCTTATCTTATCTCCTGCTAAATGCCTAGGGAGATTAGAGTATCGGTCGA	-0.759
CACCCAGAACTTTGACCGTTTGATTATTTGGCCTAGGGAGATTAGAGTATCGGTCGA	2.96
AACCTCCTTTGAGATAGCTATGATTATCCTGCCTAGGGAGATTAGAGTATCGGTCGA	-0.867
TGGACTTTGGAATTAAGGAGATTTGGCTTTGCCTAGGGAGATTAGAGTATCGGTCGA	5.99
TGCTTCCAAGTTATGCAGACCTTTGCCCTTGCCTAGGGAGATTAGAGTATCGGTCGA	7.7
ACAGCACTTAGGGTTCAAAGGTTGTTGAGCGCCTAGGGAGATTAGAGTATCGGTCGA	6.67
CTTCTTTGCTTAAGCATAGCAAAAGTGACCGCCTAGGGAGATTAGAGTATCGGTCGA	3.13
GGTTGTAAAATGAGGTCAGCATGGTGGGAGGCCTAGGGAGATTAGAGTATCGGTCGA	1.04
ACCAAAACCAAGATAGTGACGGAGGTGACCGCCTAGGGAGATTAGAGTATCGGTCGA	1.88
TGGGGTCTCGCTGCTTCGGCCTTTGACCTCGCCTAGGGAGATTAGAGTATCGGTCGA	8.46
AGGTGCAAAGTACATATTTACTTACCTTTTGCCTAGGGAGATTAGAGTATCGGTCGA	3.68
TCTTTGATTAGGAAAGGGAACTCCCTGACCGCCTAGGGAGATTAGAGTATCGGTCGA	0.445
CTGATGCCCTTTGGATTTAGGCAGTTTTTGGCCTAGGGAGATTAGAGTATCGGTCGA	2.92
